The record followed here is PubChem BioAssay AID374 (University of Pittsburgh Molecular Library Screening Center, 2006).

Hit rate of the full screen: of about 65,000 compounds, about 100 (0.15%) were called active. The entries come from a sample that favours actives as a whole. Unmarked numbers belong to inactive results.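 How the source made its calls: active means inhibition above about 50% (limit read from the data); inconclusive means inhibition over screen mean plus 3 SD, below that limit; inactive means the rest.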

The assay deals with Dual specificity protein phosphatase 1 (Homo sapiens) (UniProt P28562). Put plainly: blockers of human DUSP1 activity – biochemical, in vitro, primary screen (AID 374).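 Further: 0% = DMSO max control wells and 100% = wells with enzyme stopped by NaOH.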 Particulars: recombinant MKP-1, OMFP hydrolysis fluorescence; stronger effect = higher value;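 compounds tested at a single concentration somewhere between 10 and 100 µM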.
Chain of Dual specificity protein phosphatase 1 (Homo sapiens) (P28562 whole entry, looked up): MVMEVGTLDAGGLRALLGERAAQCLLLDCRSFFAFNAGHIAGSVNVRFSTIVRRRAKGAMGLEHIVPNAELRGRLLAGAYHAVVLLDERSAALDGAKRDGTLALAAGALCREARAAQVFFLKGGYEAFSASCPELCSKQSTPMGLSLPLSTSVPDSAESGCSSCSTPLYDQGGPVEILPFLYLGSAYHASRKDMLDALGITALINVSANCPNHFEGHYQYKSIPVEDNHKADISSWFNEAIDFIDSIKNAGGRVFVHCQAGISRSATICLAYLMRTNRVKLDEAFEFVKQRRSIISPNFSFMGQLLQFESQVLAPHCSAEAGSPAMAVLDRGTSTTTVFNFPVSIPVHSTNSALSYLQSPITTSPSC
As a reminder, the inhibition is the relative decrease from the control value, in per cent. In the case of `CC1CCCCN1CC(=O)NCc1ccc2c(c1)OCO2` (stereo unspecified), the inhibition was 11.8%. On to `CCN(CC(=O)Nc1ccc2c(c1)OCCO2)Cc1cc(=O)oc2cc(C)c(C)cc12`, for which the inhibition was 12.7%. Take `COc1ccc(OCC(=O)N2CCN(C(=O)COc3ccccc3)CC2)cc1`: the inhibition was 3.4%. `CCCc1[nH]nc2c1C(c1c(C)nn(-c3ccccc3)c1Cl)C(C#N)=C(N)O2` (stereo unspecified): the inhibition is -4.58%.

Regarding `O=C(CCC(=O)N1CCN(S(=O)(=O)c2ccccc2)CC1)NC1CCCc2ccccc21` (stereo unspecified), the inhibition is 28.7%. The figure for `N#Cc1nc(Cc2cccc3ccccc23)oc1NCc1ccc2c(c1)OCO2` is -0.11%; for `CC(C)[C@H](NC(=O)Nc1ccc(S(N)(=O)=O)cc1)C(=O)O` it is -4.12%. The figure for `CC(=O)N1CCN(c2cccc(C)c2C)CC1` is 9.16%. Then `CCCc1nc(-c2ccccc2O)n(-c2ccccc2)n1`, with -14.3%; and `CCOC(=O)N1CCN(C(=O)c2ccc(CN(c3ccc(C)c(C)c3)S(C)(=O)=O)cc2)CC1`, with 6.83%. In the case of `O=C(Nc1cnccn1)c1cccnc1`, the inhibition is 35.7%. Consider `O=C(Nc1cccnc1)c1noc2c1CCCCC2`, for which the inhibition is -9.22%. Then `COc1ccccc1NC(=O)C1=C(C)NC2=C(C(=O)CCC2)C1c1ccc(C)o1` (stereo unspecified), with 11.7%. The figure for `COc1ccc(NC(=O)c2c(SC)nsc2SC)cc1` is 0.33%; for `CCOc1ccc2nc(SC(CC)C(=O)Nc3cc(C)on3)sc2c1` (stereo unspecified) it is 2.57%. The figure for `CCOC(=O)N1CCN(C(=O)c2ccc3nc4cc(Cl)ccc4c(=O)n3c2)CC1` is -0.24%. Regarding `COc1ccc(OC)c2sc(NC(=O)C3COc4ccccc4O3)nc12` (stereo unspecified), the inhibition is 10.2%. The figure for `Cc1cccc(C)c1NC(=O)N1CC=C(n2c(=O)[nH]c3ccccc32)CC1` is -1.96%. Then `COc1ccc(S(=O)(=O)N2CCCC(C(=O)Nc3ccc(NC(=O)c4ccccn4)cc3)C2)cc1` (stereo unspecified), with 32.2%; and `Cn1cc(S(=O)(=O)N2CCC(Cc3ccccc3)CC2)c(=O)n(C)c1=O`, with 13.6%.

Regarding `CC(C)=C(NC(=O)c1ccco1)C(=O)NCCc1nc2ccccc2[nH]1`, the inhibition was -31.3%.

For `O=C(NCC(F)(F)F)Nc1nnc(C(F)(F)F)s1`, the inhibition was -9.86%.

Turning to `C=CCn1c(=O)c2ccccc2n2c(SCC(=O)N3CCCc4ccccc43)nnc12`, the inhibition is 12.1%. Then `CCCN1C(=O)C(NS(=O)(=O)c2ccc(N)cc2)(C(F)(F)F)C(C(=O)OC)=C1C` (stereo unspecified), with 7.02%; and `c1csc(CN2CCN(Cc3cccs3)C2c2cccs2)c1`, with -1.36%. Then `COc1cccc(N2C(=O)C3CCCN3C2c2ccc(F)cc2)c1` (stereo unspecified), with 7.6%.
